In all, about 89,000 compounds went through this assay and about 440 (0.49%) were called active. The sample holds actives, similar compounds and a random draw of the others, so the mix is not that of the screen. Values without a mark were called inactive.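 How the source made its calls: active means inhibition above the mean inhibition across all screened compounds plus 3 SD (cut at about 11% in these data); inactive means the rest.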
These molecules were tested against RNA-editing ligase 1, mitochondrial (Trypanosoma brucei brucei) (UniProt P86926) (assay: TbREL1 RNA ligase inhibitors, primary screen, biochemical, FRET fluorescence (AID 1117264;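 further: 0% = plate median of test wells and 100% = NSC42067 control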)). Conditions: TbREL1 RNA ligation, at 9.66 µM, stronger effect = higher value.
RNA-editing ligase 1, mitochondrial (Trypanosoma brucei brucei), sequence (P86926 whole entry, looked up): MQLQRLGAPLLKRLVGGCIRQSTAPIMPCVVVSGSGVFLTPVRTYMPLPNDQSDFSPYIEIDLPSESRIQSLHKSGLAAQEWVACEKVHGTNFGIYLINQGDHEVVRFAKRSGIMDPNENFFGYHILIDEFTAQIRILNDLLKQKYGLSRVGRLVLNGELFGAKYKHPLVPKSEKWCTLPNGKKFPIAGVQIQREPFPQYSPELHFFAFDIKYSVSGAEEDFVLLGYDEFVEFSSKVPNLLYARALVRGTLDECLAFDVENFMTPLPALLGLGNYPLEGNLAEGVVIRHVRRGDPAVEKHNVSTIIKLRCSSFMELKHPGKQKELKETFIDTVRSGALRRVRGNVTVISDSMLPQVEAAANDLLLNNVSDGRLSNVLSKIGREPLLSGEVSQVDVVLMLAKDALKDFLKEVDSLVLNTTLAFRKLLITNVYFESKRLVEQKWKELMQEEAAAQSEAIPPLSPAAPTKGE
Work on `COc1ccc(NC(=O)C(Br)C(C)C)cc1` (centres undefined) yielded an inhibition of -2.35%.
Work on `CC1CCCCC12NC(=O)N(CC(=O)N1CCN(c3ccccc3)CC1)C2=O` (centres undefined) yielded an inhibition of -1.93%.
Molecule `COc1cccc(CNC(=O)C2CCCN(c3ncnc4c3nc3n4CCCCC3)C2)c1` (centres undefined) has an inhibition of 0.12%.
For `Cc1c(CCC(=O)N[C@@H](CC(C)C)C(=O)O)c(=O)oc2c(C)c3oc4c(c3cc12)CCCC4`, the inhibition was 0.56%.
With `O=C(COC(=O)CNS(=O)(=O)c1ccccc1)NC12CC3CC(CC(C3)C1)C2` the inhibition was -1.46%.
`O=C(Nc1cccnc1)c1cccc(S(=O)(=O)N2CCCC2)c1` gave an inhibition of 3.63%.
For `Cc1cc(=O)oc2cc(OCC(=O)Nc3nnc(C4CC4)s3)ccc12`, the inhibition was 4.82%.
With `CC[C@@H](C)[C@@H]1CN([C@@H](C)CN2CCC[C@H]2CN2C(N)=NC[C@H]2C(C)C)C(=N)N1CCc1ccc(Cl)c(Cl)c1` the inhibition was 14% (active).
`COc1ccc(S(=O)(=O)N2CCOCC2)cc1NC(=O)CC1CC2CCC1C2` (centres undefined) showed an inhibition of -2.41%.
Work on `CCN(C(=O)CSc1nnc(-c2ccc(OC(F)F)cc2)n1N)C1CCS(=O)(=O)C1` (centres undefined) yielded an inhibition of -0.55%.
In the case of `CC(C)C[C@@H](CO)N1CCN(Cc2ccc(O)cc2)CCC1=O`, the inhibition is reported as -1.07%.
`COc1ccc(N2CCN(CCNS(=O)(=O)c3ccc([N+](=O)[O-])cc3)CC2)cc1` gave an inhibition of -4.76%.
In the case of `COc1cc(NC(=O)C2CCCN(S(=O)(=O)c3ccc(C(C)(C)C)cc3)C2)cc(OC)c1` (centres undefined), the inhibition is reported as 5.8%.
`Nn1c(SCC(=O)NC2CCCc3ccccc32)nnc1C1CC1` (centres undefined) was tested, and the inhibition was 0.24%.
For `Cc1ccccc1NC(=S)N(CCCN1CCOCC1)Cc1cccs1`, the inhibition was -3.36%.
Work on `Nc1nonc1-n1nnc(C(=O)N/N=C/C2CCCCC2)c1-c1ccccc1` yielded an inhibition of 2.56%.
In the case of `S=C(NCc1ccco1)NCc1ccccc1Cl`, the inhibition is reported as -2.97%.
In the case of `Cc1c(C(=O)OCC(=O)N2CCCC2=O)oc2ccccc12`, the inhibition is reported as -0.28%.
`COC(=O)C1CN(CCc2ccccc2)CCS(=O)(=O)N1Cc1cccc(Cl)c1` (centres undefined) showed an inhibition of 1.04%.
In the case of `CCOc1ccc(NC(=O)CCCCCN2C(=O)[C@@H]3Cc4ccccc4CN3C2=O)cc1`, the inhibition is reported as -0.69%.
Work on `Cc1ccnc(NC(=O)c2ccco2)n1` yielded an inhibition of 2%.
In the case of `COC(=O)c1c(C)c(C)nc(N)c1C#N`, the inhibition is reported as -2.53%.
In the case of `Cc1ccc(Nc2nc(N)nc(CN3CCN(Cc4ccccc4)CC3)n2)cc1Cl`, the inhibition is reported as -4.51%.
`O=C(CCNC(=O)Cn1ccc2ccccc2c1=O)NCCC1=CCCCC1` showed an inhibition of -2.59%.
